Data reported in article PMC12548414.
In all, about 1,600 compounds went through this assay and about 20 (1%) showed an effect of 50% or more. The list comes from a sample in which strong results are over-represented; it also holds similar structures and randomly drawn compounds.

These compounds were tested on T1, E. coli pLC1021 (luc-trpAt trans-translation reporter). Details: reporter signal, KKL-35 = 100%; rise means trans-translation inhibition; 2 h, 20 µM.
T1 construct: pLC1021 luc-trpAt reporter strain
Design: species or system Escherichia coli pLC1021; luc-trpAt non-stop luciferase reporter; luminescence rises when trans-translation is inhibited; normalized to KKL-35 and DMSO
Outline: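 Luminescence (560 nm, 10 min after Bright-Glo) reports luciferase that escapes trans-translation tagging, measured after 2 h room-temperature treatment with 20 µM compound. Each plate was scaled between DMSO (negative) and 20 µM KKL-35 (positive) controls. Compounds scoring one standard deviation above the median counted as positive; at least two biological repeats.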

| Compound | % activation [%] |
| --- | --- |
| O=C(Nc1ccc(F)cc1)NC1CCCCCCC1 [KKL-1335] | 0 |
| O=C(/C=C/c1cccc(C(F)(F)F)c1)Nc1cccc(C(F)(F)F)c1 [KKL-1369] | 0 |
| CNc1nc(SCC(=O)N(C)Cc2ccc(Cl)s2)nc2ccccc12 [KKL-1768] | 0 |
| c1cnc2c(c1)ccc1cccnc12 [KKL-0825] | 8 |
| CSc1nc2nc3c(c(O)n2n1)CCCC3 [KKL-1033] | 0 |
| COc1ccc(-c2cc(=O)c3cc(OCC(=O)OC(C)C)ccc3o2)cc1 [KKL-1864] | 2 |
| CC1CCc2sc3ncnc(NCCc4ccccc4)c3c2C1 (centres unmarked) [KKL-0868] | 2 |
| O=C(CN1CCN(Cc2ccccc2)CC1)Nc1ccc([N+](=O)[O-])cc1C(=O)c1ccccc1 [KKL-1480] | 0 |
| CN(Cc1ccc(Cl)cc1)C(=O)CCc1nc2ccccc2oc1=O [KKL-1749] | 0 |
| COc1ccc(C(=O)Oc2cccc3cccnc23)cc1[N+](=O)[O-] [KKL-1648] | 0 |
| COC(=O)C(CCSC)NC(=O)c1cc(COc2ccc(F)cc2Cl)on1 (centres unmarked) [KKL-0497] | 9 |
| OC(CN1CCC(O)(c2ccc(F)cc2)CC1)c1ccc(-c2ccccc2)cc1 (centres unmarked) [KKL-0933] | 0 |
| Cc1c(C(=O)Oc2cccc3cccnc23)cccc1[N+](=O)[O-] [KKL-0952] | 8 |
| O=C(CC12CC3CC(CC(C3)C1)C2)Nc1cccc(C(F)(F)F)c1 [KKL-1282] | 0 |
| Cc1ccc2nc(C(F)(F)F)c(C(=O)NCc3cccc(OC(C)C)c3)n2c1 [KKL-1772] | 2 |
| CC(C)(C)c1ccc(C(=O)NC(=S)N2CCCC2)cc1 [KKL-1436] | 12 |
| CCOc1ccc2nc(NC(=O)c3ccccn3)sc2c1 [KKL-0810] | 0 |
| Cc1ccc(NCCC(=O)c2ccc([N+](=O)[O-])cc2)cc1C [KKL-0401] | 14 |
| O=C(Nc1ccc(Cl)cc1)Nc1ccc(F)c(F)c1 [KKL-1350] | 0 |
| O=C(Nc1nccs1)c1ccc(CSc2ccccc2)o1 [KKL-0586] | 0 |
| Nc1nc(N)c2c(Sc3ccc4ccccc4c3)cccc2n1 [KKL-1710] | 0 |
| Cc1cc(C)c(-n2cccn2)c(CN(CCCn2ccnc2)Cc2ccc(F)cc2)c1 [KKL-1032] | 8 |
| CCC1CCCCN1C(=O)COC(=O)c1cc2ccccc2cc1O (centres unmarked) [KKL-0823] | 0 |
| Cc1nn(-c2ccccc2)c2c1C(c1ccc(O)c(O)c1)N1C(=N2)C(Nc2ccccc2)=Nc2ccccc21 (centres unmarked) [KKL-0996] | 0 |
| CCC(OC(C)=O)c1ccc(OC(C)=O)c(OC)c1 (centres unmarked) [KKL-0758] | 7 |
| Cc1ccccc1OCCCON1C(=N)N=C(N)NC1(C)C [KKL-1698] | 11 |
